Screens as filed in PubChem.
The entries come from a sample that favours hits as a whole.
Pf Dd2 growth: qHTS Primary assay for Inhibitors of Plasmodium falciparum Dd2 growth in vitro; P. falciparum Dd2 growth, SYBR Green, 72 h; hit rate 4.3% among 120,000; Potency, µM (titrated, usually from 28.9 µM), inactives show at the highest dose activity, negative = inhibition, hits mostly inhibitors; active = well fitted inhibition curve with a large enough effect;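 note: plate controls were DMSO vehicle for no effect and reference drug for full effect; nearly all actives have a fitted effect of over 65% in size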
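Readout: SYBR Green fluorescence, 485 nm excitation, 535 nm emission, after ~16 h lysis at 37C. Before that, Dd2-infected red cells (2.5% hematocrit) grew 72 h with compound, 29 uM top final concentration.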
An asterisk follows results filed as active; i = inactive; [ ] = another dose, or the depositor's remark. Potency is the fitted concentration of half-maximal effect.

SMILES	Pf Dd2 growth
CC(=O)N1CCN(C(=O)C[C@@H]2C[C@@H](C(C)C)[C@H](CNC(=O)C3CC3)C=C2C)CC1	i
Cc1cc(C)c(NC(=O)C(C)n2c(=O)cc(-c3ccccc3)c3c(C)nn(C)c32)c(C)c1 (configuration not stated)	19.9%
COc1ccccc1-c1cc(C(=O)NCCc2ccc(Cl)cc2)nn2cccc12	9.9%
COc1ccc(CNC(=O)N2C[C@H](c3nc(-c4ccncc4)no3)[C@@H](C)C2)cc1	i
CC(=O)N1CCCC(c2nc(CCOCC3CC3)no2)C1 (configuration not stated)	-10.2%
Cc1ccc(C2NC(=O)N(CC(=O)NC3CCCCC3)C3=C2C(=O)OC3)cc1 (configuration not stated)	i
CC(=O)N1CC(C(=O)NCc2ccccc2F)CC(c2cccc(C)c2)C1 (configuration not stated)	-22.2%
O=C(CCc1cccs1)N1CCCC(CO)(CC2CC2)C1 (configuration not stated)	-11.3%
COc1ccc(/C=C/C(=O)Nc2ccc(C)cc2)cc1	-29.2%
CCOc1ccc(CCNC(=O)C2CCCN(c3nnc(C)c4c(C)n(-c5ccccc5)nc34)C2)cc1 (configuration not stated)	7.94µM*
O=C(C[C@H]1NC(=O)c2ccccc2NC1=O)Nc1ccc(C(F)(F)F)cc1	-16.7%
CC(C)N1CC2CCC(C1)N2C(=O)c1ccc2c(c1)OCO2	14.1%
CCOC(=O)c1ccc(NC(=O)c2ccc3c(c2)N(C)C2CCCCN2C3=O)cc1 (configuration not stated)	i
COCC(=O)N[C@@H]1CN(Cc2ccco2)CC[C@@H]1c1n[nH]c(C)n1	6.1%
CC1=C(C(=O)Nc2ccccc2)C(c2ccc(F)cc2)n2nc(SCc3cc(C)ccc3C)nc2N1 (configuration not stated)	115.1%
CC(=O)N1CCN([C@H]2[C@@H]3OC[C@@H](O3)[C@@H](NCc3ccc(OC(F)(F)F)cc3)[C@@H]2O)CC1	4.4%
COc1ccc(C(=O)N2CCC(c3noc(-c4ccncc4)n3)C2)cn1 (configuration not stated)	0.7%[5.79 µM]
CN(Cc1ccc(-n2cccn2)cc1)Cc1nc(Cc2cccc(F)c2)no1	4.8%
O=C(c1cccc2[nH]ccc12)N1CC(Oc2ccc(-c3nc(-c4ccccc4)no3)cc2)C1	-15.4%[5.79 µM]
O=C(c1ccc(Cl)cc1)N1CC2(CCN(C3CCCCC3)CC2)Cc2ccccc21	7.08µM*
O=C(CCS(=O)(=O)c1ccccc1)N(Cc1cccnc1)c1nc2ccc(Cl)cc2s1	45.8%
CCOC(=O)N1CCc2c(sc3c2c(=O)n(-c2ccc(Cl)cc2)c(=O)n3CC(=O)Nc2ccccc2)C1	8.91µM*
CCC1(O)CCC12CCN(C(=O)C1CCC1)CC2 (configuration not stated)	i
c1cncc(-c2cc(-c3cccc(N4CCOCC4)c3)cn3cncc23)c1	-27.6%[44.1 µM]
COCCOc1ccc2c(n1)CCN(C(=O)CC1CCCC1)C2	-5.3%
SMILES	Pf Dd2 growth
CS(=O)(=O)N1CCC(c2nnc3n2C(C(=O)O)CC3)CC1 (configuration not stated)	11.7%
CCN1c2cc(C(=O)Nc3cc(C)ccc3OC)ccc2C(=O)N2CCCCCC21 (configuration not stated)	6.31µM*
CCN1c2cc(C(=O)Nc3ccc(C)c(Cl)c3)ccc2C(=O)N2CCCC21 (configuration not stated)	-22.3%
C=CCNC(=O)N[C@H]1CCN2C(=O)c3ccccc3NC(=O)[C@@H]2C1	-10.5%[44.1 µM]
O=C1CC(c2ccccc2)N(C(=O)C2CC2)CCCN(C(=O)NCc2ccc(F)cc2)CCN1 (configuration not stated)	i
O=C(/C=C/c1ccccc1)Nc1nc2n(n1)C(c1ccc(Cl)cc1)C=C(c1ccccc1)N2 (configuration not stated)	11.2µM*
CCOc1ccc(C(=O)c2cn(Cc3cccc(OC)c3)c3cc4c(cc3c2=O)OCO4)cc1	-27.1%
CCNC(=O)[C@@H]1C[C@H](NC(=O)c2ncoc2C)CN1CCCn1cnnn1	4.3%
Cn1cc(CN[C@H]2[C@H](O)[C@H](O)C[C@@H]2c2cccnc2)cn1	6.5%[44.1 µM]
Fc1ccc(NC(=S)N[C@H]2CO[C@H]3[C@@H]2OC[C@@H]3n2nnnc2-c2ccc3c(c2)OCO3)cc1	4.8%
CN(Cc1cccnc1)C(=O)C1CCN(C(=O)N2CC3CC(C2)[C@H]2CCCC(=O)N2C3)CC1 (some centres not stated)	25.3%
C#CCNC(=O)c1nc(-c2cccc(C(F)(F)F)c2)c2cnccn12	3.55µM*
COc1cccc(C(=O)N2CCCCCC2c2nnc(C)o2)c1 (configuration not stated)	2.8%
COc1ccc(-c2nn(-c3ccccc3)cc2C(=O)Nc2ccccc2OC)cc1	i
Cc1ccc(O)c(NC(=O)COCc2cc(-c3ccco3)on2)c1	17.9%
COC1CN(c2cccc(F)c2)C12CCN(C(=O)C1CCCCC1)CC2 (configuration not stated)	10µM*
CCc1cnc(C)nc1N1CCN(Cc2ccccc2F)C(CCO)C1 (configuration not stated)	-27.0%
O=C(c1cc(C2CC2)[nH]n1)N1CCc2c(nc(-c3ccccn3)[nH]c2=O)C1	-13.1%
NS(=O)(=O)c1ccc(CCNCC2(O)CNCCOC2)cc1 (configuration not stated)	-21.5%
Clc1cccc(CN2CC[C@H](c3nc4ccccc4[nH]3)C2)c1	i
Cc1cccc(NC(c2ccccc2C)c2ccc3ccc(C)nc3c2O)n1 (configuration not stated)	5.01µM*
COC(=O)c1c(NC(=O)COc2ccc(Cl)cc2C)sc2c1CCCCC2	19.0%
CC(C)N1C(=O)Cc2ccccc2C1C(=O)NCc1ccccc1 (configuration not stated)	-11.6%
CN(CCC1CCOCC1)Cc1ccccc1OCC(O)CN1CCSCC1 (configuration not stated)	-12.0%
CCOC(=O)N1CCC(NC(=O)c2ccc3c(c2)N(Cc2cc(C)ccc2C)C(=O)c2ccccc2S3(=O)=O)CC1	11.2µM*
SMILES	Pf Dd2 growth
C#CCN(C)Cc1nc(C2(O)CCN(C(=O)NCC=C)CC2)cs1	26.8%[44.1 µM]
CC(C(=O)NCCc1ccccc1)N1C(=O)COc2ccc(C(=O)COc3ccc(Cl)cc3)cc21 (configuration not stated)	i
O=[S+]([O-])(c1cccc(C(F)(F)F)c1)N1CCCC2(CC(Cc3ccccc3)=NO2)C1 (configuration not stated)	-4.5%
COCCN(CC1CC1)C(=O)c1ccc2nc(-c3ccc(F)cc3)cn2c1	-15.4%
CC(=O)Nc1ccc(CC(=O)N2CCc3c(nc4cc(-c5ccccc5)[nH]n4c3=O)C2)cc1	-8.3%
COc1ccccc1NC(=O)CSC1=Nc2ccccc2C2=NC(CCC(=O)NCCc3ccccc3)C(=O)N12 (configuration not stated)	-21.8%
Cc1ccc(-c2noc(-c3nc(-c4ccncc4)no3)n2)cc1	14.9%
CC(=O)N1CCc2cc(Br)cc(S(=O)(=O)N3CCC(C(=O)Nc4ccc(C(C)C)cc4)CC3)c21	10µM*
Cc1ccccc1CN1C(=O)c2ccccc2Sc2ccc(C(=O)N3CCOCC3)cc21	30.5%
COc1ccc(C(=O)NC2CCN(c3cc(-c4ccccc4)[nH]n3)C2)c(OC)c1 (configuration not stated)	4.47µM*
COC(=O)c1c(C)sc(-c2c(-c3ccc4c(c3)OCCO4)[nH]c3c2c(=O)n(C)c(=O)n3C)c1O	-7.4%
O=C(Nc1cccc(O)c1)c1cc(-c2ccccc2F)no1	-13.0%
Cc1cnc(C(=O)N2CCC(N3C[C@H](O)C[C@H]3C(=O)NC3CCCCC3)CC2)cn1	9.9%
O=C(Cn1ccn2nc3c(c2c1=O)CCCCC3)NCc1ccc(F)cc1	24.3%
COc1cccc(-c2[nH]ncc2CN)c1	2.9%
O=C(NCc1cccc(F)c1)c1cnc2c(c1)N(Cc1ccccc1)CCC2	57.3%[44.1 µM]
COc1cc(C2c3c(-c4ccccc4O)n[nH]c3C(=O)N2Cc2ccncc2)ccc1O (configuration not stated)	-4.7%
CNC(=O)CCC[C@H]1NC[C@@H]2CC1CN(Cc1ccccc1)C2	-26.2%
CCCN(CCC)CCCNC(=O)c1cc2c(=O)n(C)c3ccccc3c2s1	10µM*
CC(C)n1cnnc1CC1CCCN(S(=O)(=O)c2ccc(F)cc2)C1 (configuration not stated)	7.9%
Cc1nn(C)c(C)c1S(=O)(=O)N1CCc2nnc(C3CC3)n2CC1	-0.3%
C[C@]1(CO)C2CC[C@@H](O)[C@@H](CC(=O)N3CCC[C@H]3CO)[C@]2(C)CC[C@H]1OC(=O)NC1CCCCC1 (some centres not stated)	i
CC(=O)Nc1ccc(CN(C)Cc2cccn2C)cc1	-13.9%[44.1 µM]
COc1ccc(NC(=O)CN2C(=O)NC3(CCC(C)CC3)C2=O)c(OC)c1 (configuration not stated)	-11.6%
